# In the library only some 1.4% were active in any assay of this set; here they are far more common.
# PV pol inh – poliovirus RNA polymerase inhibition; poliovirus polymerase elongation, fluorescence polarization; stronger effect = lower value; % elongation, % (compound at 16.7 µg/mL); P03300; hit rate 0.66% among 150,000; in the data active = % elongation below about 90%
# Target sequence (P03300 1749-2209 limits assumed): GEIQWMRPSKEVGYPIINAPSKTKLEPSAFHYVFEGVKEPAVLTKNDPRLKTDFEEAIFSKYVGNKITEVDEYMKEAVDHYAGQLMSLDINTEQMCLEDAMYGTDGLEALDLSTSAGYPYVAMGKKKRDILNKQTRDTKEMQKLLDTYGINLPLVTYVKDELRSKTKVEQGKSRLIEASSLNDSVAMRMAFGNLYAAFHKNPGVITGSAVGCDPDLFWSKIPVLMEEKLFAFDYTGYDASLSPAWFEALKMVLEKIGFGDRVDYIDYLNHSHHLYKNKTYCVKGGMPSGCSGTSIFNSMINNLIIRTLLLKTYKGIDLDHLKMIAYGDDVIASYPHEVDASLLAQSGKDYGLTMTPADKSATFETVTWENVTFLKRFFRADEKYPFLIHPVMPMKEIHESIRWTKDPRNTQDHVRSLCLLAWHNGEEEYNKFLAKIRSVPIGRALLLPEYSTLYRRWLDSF
# Mtb MbtI inh – MbtI salicylate synthase inhibition; inhibition, % (no concentration beside the values); P9WFX0; purified MbtI enzyme, fluorescence intensity read-out; hit rate 0.89% among 100,000; in the data active = inhibition mostly above about 56%, no sharp cut-off; inactive = mostly below about 77%
# AID504770 – E. coli YBA685 growth inhibition, screen for V. cholerae RctB inhibitors; E. coli YBA685 rctB-dependent plasmid, OD600 growth, 3 h; stronger effect = lower value; z-score (no concentration beside the values); hit rate 0.27% among 130,000; in the data active = z-score below about -2, passing the limit was not always enough
# MenB inh – blocks the Mycobacterium tuberculosis MenB enzyme. P9WNP5. inhibition, % (test concentration not listed). hit rate 0.43% among 100,000. AID 540299. MenB enzyme assay, absorbance read-out; in the data active = inhibition above about 21%, passing the limit was not always enough
# Active calls of the source: *; . = no result shown.
SMILES,PV pol inh,Mtb MbtI inh,AID504770,MenB inh
Cc1ccc(C)c(S(=O)(=O)Nc2cc(Cl)c3oc(=O)sc3c2)c1,90,62*,-0.95,-56
NS(=O)(=O)c1ccc(N2C(=O)CSC2=S)cc1,99,57*,-1.2,-75
C=CCn1c(C)c(/C=C/C2=CCN(C)CC2)c2ccccc21,78,79,-0.5,-168
CCOC(=O)c1c(NC(=O)CC)sc(C(=O)OC)c1C,102,-2,-0.4,1
CS(=O)(=O)N(CCc1ccccc1)CC(=O)N1CCOCC1,102,0,0.25,34*
N=C(N)c1cccc(NC(=O)Nc2cccc(C(=N)N)c2)c1,88*,.,1.4,-46
Cc1ccc(S(=O)(=O)/N=C2/C=C(Sc3ncn[nH]3)C(=O)c3ccccc32)cc1,.,88*,-0.5,.
COC(=O)C(N)C12CC3CC(CC(C3)C1)C2 (stereo unspecified),101,3,0.3,17
c1ccc(CN(CCN(Cc2ccccn2)Cc2ccccn2)Cc2ccccn2)nc1,104,-14,.,30*
COC(=O)C1=CNC=C(C(=O)OC)C1c1ccccc1C,103,117,-0.7,-19
Clc1cccc(CNCc2cccs2)c1,102,1,0.8,38*
CCOc1ccccc1NC(=O)c1c(NC(=O)C(C)Oc2cccc(Cl)c2)sc2c1CCCCC2 (stereo unspecified),98,.,.,.
CCN(CC)CCNC(=O)c1ccc2c(=O)n3nc(Nc4ccccc4)sc3nc2c1,81*,.,.,.
CCOC(=O)C(C#N)C(=O)c1ccc(N)cc1 (stereo unspecified),80*,.,-0.85,26
CCOC(=O)CCN1C(=O)c2ccccc2C1=O,107,-1,1.3,1
O=S(=O)(/C=C/c1ccccc1)N1CCN(c2ncc(C(F)(F)F)cc2Cl)CC1,103,-3,-0.25,8
Clc1ccc(Nc2nnns2)cc1,98,59*,-1.3,-3
CC(=O)Nc1ccc(N=Cc2ccccc2)cc1,104,-5,0.1,-7
CSc1ncc(-c2ccc(Br)cc2)[nH]1,99,5,0,7
Cc1sc(NC(=O)C(C)Oc2ccc(Cl)cc2Cl)c(C(N)=O)c1C (stereo unspecified),75*,.,1.5,-23
O=C(O)C1CSC(c2cccnc2)=N1 (stereo unspecified),.,2,1.5,.
C1=C(CCNc2nc3ccccc3n3cnnc23)CCCC1,.,.,-0.15,.
C=CCNC(=O)c1cc(=O)[nH]c(=O)[nH]1,.,-7,-0.5,.
O=C(Cn1cnc2ccccc2c1=O)N1CCc2ccccc21,106,-30,0.65,8
CCCN(CCC)S(=O)(=O)c1cccc(C(=O)Nc2ccccc2C(=O)NC2CC2)c1,100,-5,-0.8,2
SMILES,PV pol inh,Mtb MbtI inh,AID504770,MenB inh
Cc1cc(Cl)ccc1OCCSc1nnc(-c2cccs2)o1,10*,.,.,.
Oc1ccc(NCc2ccc(Br)cc2)cc1,102,20,-0.7,5
Cc1nc(CSc2n[nH]c(C(C)(C)C)n2)cs1,105,-10,0.6,8
COc1ccc(C(=O)Nc2nccs2)c(F)c1,104,-2,-3*,-26
CN(C)[C@@H]1C(=O)C(C(N)=O)=C(O)[C@@]2(O)C(=O)C3=C(O)c4c(O)cccc4[C@@](C)(O)[C@H]3[C@H](O)[C@@H]12,100,-12,-3.9*,-27
CCC1=C2CCC3C(CCC4(C)C3CCC4(C)O)C2(C)CCC1=O (stereo unspecified),.,.,-0.25,.
O=C(NCc1ccccc1)c1ccco1,103,-18,-1.4,-18
O=C1NN(c2ccccc2)C(=O)/C1=C/c1ccc(Br)cc1,98,.,-0.3,79*
O=C1NC(=S)NC(=O)C1C1CCCCC1,104,12,-0.8,-32
COc1ccc(C(=O)CSC#N)cc1OC,97,.,-0.6,32*
CCn1c(C(=O)NCc2ccc(Cl)cc2)cc2oc3ccccc3c21,103,88,0.35,-42
COC(=O)c1sc(=S)n(-c2cc(OC)ccc2OC)c1N,98,18,-0.55,-20
O=C(CSc1nc2ccccc2s1)c1ccccc1,.,.,0.25,.
N#CC1=C(SCc2ccccc2)SC(c2ccc(C(=O)O)cc2)NC1=O (stereo unspecified),86*,9,0.2,25
Cc1ccccc1N1C(=O)C=CC1=O,100,100*,0.9,-18
CC(C)OC1(O)C(=O)c2ccccc2C(=O)C1(O)OC(C)C (stereo unspecified),9.0*,.,-1.1,-19
COc1ccc(N2CCN(CCN3CCCCC3)CC2)cc1,101,9,-0.1,19
Clc1nc(Cl)nc(NCCC2=CCCCC2)n1,78*,8,2,17
c1ccn2c(c1)nc1c2nc2ccccn21,101,77,-0.55,-18
COc1ccc(NC(=O)c2cc3ccc(O)cc3o/c2=N\O)cc1,101,8,-0.15,32*
Cc1nc(C(F)(F)F)ccc1C(=O)NCc1ccccc1,.,.,1.1,.
N#Cc1ccc(C(=O)OC2CCCCC2=O)cc1 (stereo unspecified),102,11,0.75,1
COC(=O)c1ccc(/C=[N+](\[O-])c2ccccc2)cc1,.,.,-0.15,.
Nc1nc(N)c2[nH]c(-c3ccccc3)nc2n1,68*,99,1.2,-27
COc1c(Cl)cc(Cl)cc1CNCC1CCCO1 (stereo unspecified),103,-8,-0.6,-29
SMILES,PV pol inh,Mtb MbtI inh,AID504770,MenB inh
N#CCCn1c(=S)[nH]c2ccccc21,82*,99,-0.05,-11
O=C1c2cccc3cccc(c23)C(=O)N1c1ccc2c(c1)OCO2,.,.,1.7,.
O=C(CSC1=NCCN1)C1COc2ccccc2O1 (stereo unspecified),101,22,-0.85,84*
Cc1ccc(-c2nc(N)s[n+]2-c2ccccc2)cc1,.,.,-2.4*,.
CCOC(=O)N1CCN(CC2CCCCC2)CC1,100,-24,-1.6,-6
c1ccc(CNCCc2c[nH]c3ccccc23)cc1,.,-2,0.95,.
Cc1nnc(SCc2cccc(C(=O)c3ccccc3)c2)[nH]c1=O,100,55*,-0.7,-15
CN(C)C(CNC(=O)c1ccccc1SCC(=O)NCc1ccco1)c1ccccc1 (stereo unspecified),99,65,-0.4,-7
CC(=Nc1ccccc1)C1=C(O)CCCC1=O,103,3,-0.55,0
COc1ccc(OC)c(C(=O)CSC#N)c1,103,-45,1.9,-5
CSC1=NSC2=NC(=O)/C(=C\c3cccs3)C(=N)N12,99,100*,-0.85,-61
COC1=CC(=O)c2ccccc2C1=O,85*,3,-2.6*,-7
CC(C)(C)NS(=O)(=O)Nc1ccccc1,101,0,0.85,36*
Nc1cccc2cccc(C(=O)O)c12,89*,-7,-0.8,.
NS(=O)(=O)c1ccc(NC(=O)CCC(=O)Nc2ccc(S(N)(=O)=O)cc2)cc1,102,6,-0.25,-20
CCCNc1ncccc1C(N)=O,101,89,1.2,35*
CC(=S)Nc1ccc(Nc2ccccc2)cc1,100,10,-0.6,-4
Cc1cc(O)c(C=O)c2c1C(=O)Oc1c(C)c(O)c3c(c1O2)C(O)OC3=O (stereo unspecified),66*,-33,0.25,7
